# Measurements taken from the supplement of paper PMC8728848.
# Only a selection was taken, and the strongest signals are over-represented in it overall.
# Key:
# Assay in all cases: glycan array binding signal (z-score within array); higher = stronger binding
# Conditions in all cases: glycan notation: IUPAC condensed, linker removed
# [1] = molecular target: Fuc(a1-2)Gal(b1-3)GalNAc(b1-4)[Neu5Ac(a2-3)]Gal(b1-4)Glc
# How it was run: (§1)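 Negative Z-scores can be read as non-binding. The Z-score is calculated within each array and then averaged across arrays of one protein sequence at different concentrations or buffers and across linkers. Arrays, 3228 in all, were curated from the Consortium for Functional Glycomics database and kept only where the protein sequence was available.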
# [2] = molecular target: Fuc(a1-2)Gal(b1-4)GlcNAc(b1-3)Gal(b1-4)GlcNAc(b1-3)Gal(b1-4)GlcNAc
# How it was run: as §1
# [3] = molecular target: Fuc(a1-2)Gal(b1-4)[Fuc(a1-3)]GlcNAc(b1-3)[Neu5Ac(a2-6)Gal(b1-4)GlcNAc(b1-6)]Gal(b1-4)Glc
# How it was run: as §1
# [4] = molecular target: Fuc(a1-2)Gal6S(b1-4)Glc
# How it was run: as §1
# [5] = molecular target: Fuc(a1-2)Gal6S(b1-4)Glc6S
# How it was run: as §1
# [6] = molecular target: Fuc(a1-2)[Gal(a1-3)]Gal(b1-4)GlcNAc(b1-2)Man(a1-3)[Fuc(a1-2)[Gal(a1-3)]Gal(b1-4)GlcNAc(b1-2)Man(a1-6)]Man(b1-4)GlcNAc(b1-4)GlcNAc
# How it was run: as §1
# [7] = molecular target: Fuc(a1-2)[Gal(a1-3)]Gal(b1-4)GlcNAc(b1-2)Man(a1-3)[Fuc(a1-2)[Gal(a1-3)]Gal(b1-4)GlcNAc(b1-2)Man(a1-6)]Man(b1-4)GlcNAc(b1-4)[Fuc(a1-6)]GlcNAc
# How it was run: as §1
# [8] = molecular target: Fuc(a1-2)[GalNAc(a1-3)]Gal(b1-3)GlcNAc
# How it was run: as §1
# [9] = molecular target: Fuc(a1-3)[Gal(b1-4)]GlcNAc(b1-6)GalNAc
# How it was run: as §1
# [10] = molecular target: Gal(a1-3)Gal
# How it was run: as §1
# [11] = molecular target: Gal(a1-3)[Gal(a1-4)]Gal(b1-4)GlcNAc
# How it was run: as §1
# [12] = molecular target: Gal(b1-3)GalNAc
# How it was run: as §1
# [13] = molecular target: Gal(b1-3)GlcNAc(b1-6)GalNAc
# How it was run: as §1
# [14] = molecular target: Gal(b1-3)GlcNAc(b1-6)[Gal(b1-3)]GalNAc
# How it was run: as §1
# [15] = molecular target: Gal(b1-3)[GlcNAc(b1-6)]GalNAc
# How it was run: as §1
# [16] = molecular target: Gal(b1-3)[Neu5Ac(a2-6)]GalNAc
# How it was run: as §1
# [17] = molecular target: Gal(b1-4)GlcNAc(b1-2)Man(a1-6)[Man(a1-3)]Man(b1-4)GlcNAc(b1-4)GlcNAc
# How it was run: as §1
# [18] = molecular target: Gal(b1-4)GlcNAc(b1-2)[Gal(b1-4)GlcNAc(b1-4)]Man(a1-3)[GlcNAc(b1-4)][Gal(b1-4)GlcNAc(b1-2)Man(a1-6)]Man(b1-4)GlcNAc(b1-4)GlcNAc
# How it was run: as §1
# [19] = molecular target: Gal(b1-4)GlcNAc(b1-2)[Gal(b1-4)GlcNAc(b1-6)]Man(a1-6)[GlcNAc(b1-4)][Gal(b1-4)GlcNAc(b1-2)Man(a1-3)]Man(b1-4)GlcNAc(b1-4)GlcNAc
# How it was run: as §1
# [20] = molecular target: Gal(b1-4)GlcNAc(b1-3)Gal(b1-4)GlcNAc(b1-2)Man(a1-3)[Gal(b1-4)GlcNAc(b1-3)Gal(b1-4)GlcNAc(b1-2)Man(a1-6)]Man(b1-4)GlcNAc(b1-4)GlcNAc
# How it was run: as §1
# [21] = molecular target: Gal(b1-4)GlcNAc(b1-3)Gal(b1-4)GlcNAc(b1-6)[Gal(b1-3)]GalNAc
# How it was run: as §1
# [22] = molecular target: Gal(b1-4)GlcNAc(b1-6)[Gal(b1-3)]GalNAc
# How it was run: as §1
# [23] = molecular target: Gal3S(b1-3)GlcNAc
# How it was run: as §1
# [24] = molecular target: GlcA(b1-3)Gal
# How it was run: as §1
# [25] = molecular target: GlcNAc(b1-2)[GlcNAc(b1-4)]Man(a1-3)[GlcNAc(b1-4)][GlcNAc(b1-2)[GlcNAc(b1-6)]Man(a1-6)]Man(b1-4)GlcNAc(b1-4)[Fuc(a1-6)]GlcNAc
# How it was run: as §1
# [26] = molecular target: GlcNAc(b1-3)Gal(b1-4)GlcNAc(b1-6)[Gal(b1-3)]GalNAc
# How it was run: as §1
# [27] = molecular target: GlcNAc(b1-6)Gal(b1-4)GlcNAc
# How it was run: as §1
# [28] = molecular target: Kdn(a2-3)Gal(b1-3)GalNAc
# How it was run: as §1
# [29] = molecular target: Neu5Ac(a2-3)Gal(b1-3)GalNAc6S
# How it was run: as §1
# [30] = molecular target: Neu5Ac(a2-3)Gal(b1-4)GlcNAc(b1-3)Gal(b1-4)GlcNAc(b1-6)[Gal(b1-3)]GalNAc
# How it was run: as §1
# [31] = molecular target: Neu5Ac(a2-3)Gal(b1-4)GlcNAc(b1-6)[Gal(b1-3)]GalNAc
# How it was run: as §1
# [32] = molecular target: Neu5Ac(a2-3)Gal(b1-4)[Fuc(a1-3)]GlcNAc(b1-3)Gal(b1-4)GlcNAc
# How it was run: as §1
# [33] = molecular target: Neu5Ac(a2-6)Gal(b1-4)GlcNAc(b1-2)[Neu5Ac(a2-6)Gal(b1-4)GlcNAc(b1-4)]Man(a1-3)[GlcNAc(b1-4)][Neu5Ac(a2-6)Gal(b1-4)GlcNAc(b1-2)[Neu5Ac(a2-6)Gal(b1-4)GlcNAc(b1-6)]Man(a1-6)]Man(b1-4)GlcNAc(b1-4)GlcNAc
# How it was run: as §1
# [34] = molecular target: Neu5Ac(a2-6)Gal(b1-4)GlcNAc(b1-3)Gal(b1-4)GlcNAc(b1-3)Gal(b1-4)GlcNAc
# How it was run: as §1
# [35] = molecular target: Neu5Ac(a2-6)Gal(b1-4)GlcNAc(b1-3)Gal(b1-4)GlcNAc(b1-6)[Gal(b1-3)]GalNAc
# How it was run: as §1
# [36] = molecular target: Neu5Ac(a2-6)Gal(b1-4)GlcNAc(b1-6)[Gal(b1-3)]GalNAc
# How it was run: as §1
# [37] = molecular target: Neu5Ac(a2-6)GalNAc(b1-4)GlcNAc
# How it was run: as §1
# [38] = molecular target: Neu5Ac(a2-8)Neu5Ac(a2-8)Neu5Ac(a2-3)[GalNAc(b1-4)]Gal(b1-4)Glc
# How it was run: as §1
# [39] = molecular target: Neu5Gc(b2-6)Gal(b1-4)GlcNAc
# How it was run: as §1
binder,measurement,setting,value
Fm1D (Escherichia coli) (protein) FSCNVDGGSSIGAGTTSVYVNLDPVIQPGQNLVVDLSQHISCWNDYGGWYDTDHINLVQGSAFAGSLQSYKGSLYWNNVTYPFPLTTNTNVLDIGDKTPMPLPLKLYITPVGAAGGVVIKAGEVIARIHMYKIATLGSGNPRNFTWNIISNNSVVMPTHHHHHH,glycan array binding signal (z-score),[1],-0.146
same,glycan array binding signal (z-score),[2],-0.144
same,glycan array binding signal (z-score),[3],-0.143
same,glycan array binding signal (z-score),[4],-0.149
same,glycan array binding signal (z-score),[5],-0.14
same,glycan array binding signal (z-score),[6],-0.142
same,glycan array binding signal (z-score),[7],-0.143
same,glycan array binding signal (z-score),[8],-0.146
same,glycan array binding signal (z-score),[9],-0.139
same,glycan array binding signal (z-score),[10],-0.142
same,glycan array binding signal (z-score),[11],-0.125
same,glycan array binding signal (z-score),[12],2.2
same,glycan array binding signal (z-score),[13],-0.12
same,glycan array binding signal (z-score),[14],3.7
same,glycan array binding signal (z-score),[15],4.94
same,glycan array binding signal (z-score),[16],3.04
same,glycan array binding signal (z-score),[17],-0.144
same,glycan array binding signal (z-score),[18],-0.147
same,glycan array binding signal (z-score),[19],-0.151
same,glycan array binding signal (z-score),[20],-0.138
same,glycan array binding signal (z-score),[21],3.82
same,glycan array binding signal (z-score),[22],10.7
same,glycan array binding signal (z-score),[23],-0.132
same,glycan array binding signal (z-score),[24],-0.143
same,glycan array binding signal (z-score),[25],-0.144
same,glycan array binding signal (z-score),[26],4.57
same,glycan array binding signal (z-score),[27],-0.134
same,glycan array binding signal (z-score),[28],-0.14
same,glycan array binding signal (z-score),[29],-0.141
same,glycan array binding signal (z-score),[30],1.11
same,glycan array binding signal (z-score),[31],5.29
same,glycan array binding signal (z-score),[32],-0.14
same,glycan array binding signal (z-score),[33],-0.142
same,glycan array binding signal (z-score),[34],-0.146
same,glycan array binding signal (z-score),[35],11.5
same,glycan array binding signal (z-score),[36],3.09
same,glycan array binding signal (z-score),[37],-0.144
same,glycan array binding signal (z-score),[38],-0.152
same,glycan array binding signal (z-score),[39],-0.143
